According to PubChem BioAssay AID540332 (The Scripps Research Institute Molecular Screening Center, 2011):
A number with no mark means an inactive call. How the calls were made is not given here.

Test system: Imidazoline I2
Test: selectivity profile across receptors and CYP450s – biochemical, Ricerca HitProfilingScreen, CYP450, set 2, selectivity assay for S1P4 agonist project, profiling panel (AID 540332)
Conditions: Central; at 30 µM; active compounds read high

For `COCCN=C1S/C(=C\c2cc(C)n(-c3ccc(F)cc3F)c2C)C(=O)N1C`, the inhibition was 2%.
